Assay results from PubChem BioAssay (NCI).
About 83,000 compounds went through this panel and 20% of them were active in at least one assay; those are over-represented in the sample as a whole.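 Results are percent growth after 48 hours of single-concentration exposure. 100 means growth as in untreated cells, lower positive values show inhibition; negative values down to -100 show cell death.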 Values without a mark were called inactive. Activity calls are given as the source filed them. Rule for the calls: active = growth percent below 10; inactive = the rest.

What was measured:
Experiment in all cases: NCI-60 one-dose screen, 48 h (100 = growth as untreated, 0 = no growth, -100 = all killed)
[1] = tested on: NCI-H226 lung; conditions: 10 µM unless noted
[2] = tested on: NCI-H322M lung; conditions: 10 µM unless noted
[3] = tested on: HOP-92 NSCLC; conditions: 10 µM unless noted
[4] = tested on: NCI-H522 lung; conditions: 10 µM unless noted
[5] = tested on: A549/ATCC NSCLC; conditions: 10 µM unless noted
[6] = tested on: HT29 colon; conditions: 10 µM unless noted
[7] = tested on: UACC-62 melanoma; conditions: 10 µM unless noted
[8] = tested on: EKVX NSCLC; conditions: 10 µM unless noted
[9] = tested on: UO-31 renal; conditions: 10 µM unless noted
[10] = tested on: TK-10 renal; conditions: 10 µM unless noted
[11] = tested on: MOLT-4 leukemia; conditions: 10 µM
[12] = tested on: RPMI-8226 leukemia; conditions: 10 µM unless noted
[13] = tested on: OVCAR-3 ovarian; conditions: 10 µM unless noted
[14] = tested on: HS 578T breast; conditions: 10 µM unless noted
[15] = tested on: T-47D breast; conditions: 10 µM unless noted
[16] = tested on: HOP-62 NSCLC; conditions: 10 µM unless noted
[17] = tested on: COLO 205 colon; conditions: 10 µM
[18] = tested on: ACHN renal; conditions: 10 µM unless noted
[19] = tested on: CAKI-1 renal; conditions: 10 µM unless noted

Structure (SMILES) | growth [1] | growth [2] [%] | growth [3] | growth [4] | growth [5] | growth [6] | growth [7] | growth [8] | growth [9] | growth [10] [%] | growth [11] | growth [12] | growth [13] | growth [14] | growth [15] | growth [16] | growth [17] | growth [18] | growth [19]
CCCCCCCCCCCCOc1ccc(C(=O)Oc2ccc(CSP3(=O)OCC4OC(n5cnc6c(N)ncnc65)C(F)C4OP(=O)(O)OCC4OC(n5ccc(=O)[nH]c5=O)C(F)C4O3)cc2)cc1 (centres undefined) | 85.5% | 79 | 86.9% | 69.4% | 98.3% | 78.8% | 118% | 107% | 92.9% | 77.5 | 68.3% | 72.2% | 98.2% | 117% | 88.5% | – | – | – | –
C=CC(=O)NC(O)C(Cl)(Cl)Cl (centres undefined) | 112% | 85 | – | – | 103% | 106% | 101% | – | 94.9% | 95.9 | 83.8% | 102% | 105% | 120% | 93.4% | 104% | 111% | 99.6% | –
CCOc1cc(/C=N\Nc2nnc(C)n2N)c(C)cc1N(CCCl)CCCl | 26.6% | 11.3 | -17.4% (active) | 15% | 14.5% | – | -1.59% (active) | – | -42.2% (active) | 31 | -9.42% (active) | -37.9% (active) | 4.15% (active) | 14.6% | 12.6% | – | – | 21.6% | 11.8%
Cc1cc(N(CCCl)CCCl)ccc1C=Nc1ccc2ccccc2c1 | -49.7% (active) | 103 | – | – | – | 92% | 28.4% | – | 50.8% | 73 | 43.7% | 78.8% | 85.7% | – | 5.25% (active) | 42.7% | 87.4% | 57% | 1.75% (active)
CNC(=O)Oc1cccc(OC)c1 | 102% | 132 | 125% | 96.5% | 106% | 103% | 100% | 95.5% | 97.5% | 125 | – | 109% | – | 109% | 108% | – | 119% | 109% | 86.1%
CC(=O)[O][Hg][c]1nc2c(c(=O)n(C)c(=O)n2C)n1C | 108% | 95.7 | – | – | 102% | 95.6% | 96.3% | – | 104% | 110 | 100% | 102% | – | 105% | 88.8% | 120% | 113% | 112% | 83.5%
COC(=O)C1CC2c3ccccc3C1c1ccccc12 (centres undefined) | 92.3% | 98.8 | – | – | 98.2% | 106% | 103% | – | – | – | 97.3% | 82.1% | 115% | – | 102% | 91.3% | 99.8% | 97.9% | 76.5%
O=C1NC2(CCNCC2)Nc2ccccc21 | 97.7% | 109 | 107% | 97.5% | 69.1% | 98.2% | 96.1% | 109% | 89.4% | 98.3 | – | – | 108% | 102% | 109% | – | – | 110% | –
CC1(C)N=C(N)N=C(N)N1c1ccc(OCCCCNC(=O)c2ccc(S(=O)(=O)F)cc2)c(Cl)c1 | 117% | 55.5 | – | – | 51% | 27.6% | 44.1% | – | – | 57.9 | 57.9% | 89.9% | 119% | – | 104% | 102% | 61.7% | – | 99.2%
CC12CCC(=O)C=C1C(O)CC1C2CCC2(C)C(O)CCC12 (centres undefined) | 94.7% | 98 | 103% | 106% | 101% | 108% | 99.5% | 107% | 87.1% | 104 | 96.5% | 108% | 103% | 104% | 112% | – | 112% | 117% | –
C[CH2][Pb]([CH2]C)([CH2]C)[O]C(=O)c1ccc(N)cc1 | 87.5% | 79.6 | – | – | – | 79.8% | – | – | – | – | 60.5% | 59.1% | 57.5% | – | 47.6% | 89.3% | 92.5% | 70.7% | 65.5%
O=[N+]([O-])c1ccc(F)c([N+](=O)[O-])c1F | 100% | 91.7 | – | 95.3% | – | 103% | 107% | 100% | – | 99.9 | 58% | 93.5% | 103% | 103% | 96.6% | 106% | 115% | 113% | 103%
COc1ccc(-c2ccc(OC)c(OC)c2OC)cc1 | 86.7% | 36 | – | – | 38.2% | -4.61% (active) | 34.4% | 52.4% | – | 16.2 | 22.7% | – | -25% (active) | – | – | 26.9% | -13.5% (active) | – | 15.1%
N#CC1c2ccccc2C=CN1C(=O)c1ccc(N(CCCl)CCCl)cc1 (centres undefined) | 78.2% | – | 81% | 69% | 79% | 98.7% | 71.7% | 86.8% | – | 107 | 72.2% | 69.2% | 88.6% | 99.5% | 65.3% | 91.1% | 103% | – | 69.1%
CC(C)CCC[C@@H](C)[C@H]1CC[C@H]2[C@@H]3CC=C4C[C@@H](OC(=O)Cc5ccc(N(CCCl)CCCl)cc5)CC[C@]4(C)[C@H]3CC[C@]12C | 94.3% | 214 | – | 124% | 112% | 107% | 94.4% | 106% | 90% | – | 99.8% | 108% | 112% | 117% | 106% | – | 117% | 100% | 97%
CC[C@H](C)[C@H](NC(=O)Nc1ccccc1)C(=O)N(C)[C@H](C[C@@H](OC(C)=O)c1nc(C(=O)N[C@@H](Cc2ccccc2)C[C@H](C)C(=O)OC)cs1)C(C)C | 24.5% | 48.4 | – | -44.6% (active) | 23.5% | -23.1% (active) | 15.1% | 33.2% | 26.7% | – | 15.7% | 8.45% (active) | -40.4% (active) | 5.14% (active) | – | – | -51.8% (active) | – | –
NC(=O)C(Br)CBr (centres undefined) | -18.8% (active) | – | -83.7% (active) | -81.7% (active) | 4.34% (active) | – | 19.9% | -73.1% (active) | -51.8% (active) | – | -62.1% (active) | -39.3% (active) | -85.1% (active) | 51.1% | 1.22% (active) | -40.8% (active) | -83.4% (active) | -76.2% (active) | –
O=S(=O)(F)c1ncnc2nc[nH]c12 | 89.6% | 97.9 | – | – | 98.5% | 101% | 89.8% | 103% | 66.9% | 103 | 89.2% | – | 60.7% | 77.1% | 91.3% | – | 115% | 98.1% | 81.4%
NC(Cc1ccc2c(c1)OCO2)c1ccc2c(c1)OCO2 (centres undefined) | 105% | – | 63.1% | 97.2% | 104% | 102% | 92.6% | 126% | 100% | 105 | 107% | 96.3% | 120% | 103% | 113% | 105% | 99.9% | 108% | –
CC(C)N=C(NC(C)C)N1CC1 | 108% | 118 | – | 98.2% | 101% | 111% | 105% | 102% | 113% | 122 | – | 121% | 109% | 107% | 111% | – | 113% | – | 99.3%
OC1(c2ccccc2F)c2ccccc2C2=NCCN21 (centres undefined) | 84.8% | 97.2 | 78.9% | – | 114% | 105% | 96% | 97.8% | 84.2% | 90.4 | 97.7% | 107% | 87.9% | 110% | – | – | 101% | 114% | 64.4%
